# Screening results as filed in PubChem BioAssay.
# Pf growth 48h: inhibits P. falciparum growth in the first generation, 48 h | AID 504832 | P. falciparum luciferase growth in erythrocytes, 48 h | Potency, µM (highest dose often 28.7 µM), for the others: at the top dose activity change, negative = inhibition, usual class: inhibitors | 310,000 compounds, 5.9% hits; also: potency is read from the fitted curve at half-maximal effect; % is scaled to controls: 0 for no effect and ±100 for the full control effect
#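 Luciferase-expressing P. falciparum in infected erythrocytes (2% hematocrit, 0.1% parasitemia final) in RPMI 1640/0.5% Albumax were exposed to compound for 48 hours at 37 C, 5% CO2; growth read as luminescence.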
# Cycloheximide cs: counter-screen for Shiga toxin inhibitors: cycloheximide protein synthesis inhibition. 300,000 compounds, 12% hits. max response, %. cell reporter, cycloheximide protein synthesis inhibition counterscreen; in the data active = max response mostly above about 13%, no sharp cut-off; inactive = mostly below about 14%; also: read at 38.3 µM for the half of the compounds with a filed dose; 0% is about no effect
# Pf growth 96h: P. falciparum growth inhibition at 96 hour, primary screen for plastid delayed-death inhibitors. AID 504834. Potency, µM (titrated, usually from 28.7 µM), without a hit: at the highest dose activity change, negative = inhibition, most hits filed as inhibitors. 320,000 compounds, 6.9% hits. P. falciparum luciferase reporter growth, 96 h; also: potency is read from the fitted curve at half-maximal effect; % is scaled to controls: 0 for no effect and ±100 for the full control effect
#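 Two parasite generations (96 h, 37 C, 5% CO2) of compound exposure in infected erythrocytes (0.05% parasitemia, 2% hematocrit). Luciferase-reporter P. falciparum; decreased luminescence indicates inhibited growth, aimed at apicoplast-acting delayed death.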
# Shiga inhibitor: blocks Shiga toxin action in Vero cells. Vero cells, Shiga toxin protein synthesis inhibition reporter. inhibition, % at 38.7 µM. 290,000 compounds, 9.2% hits. AID 2315; in the data active = inhibition mostly above about 28%, no sharp cut-off; inactive = mostly below about 43%; also: 0% is about no effect
# AMA1 RON2 block: AMA1-RON2 (P. falciparum) interaction inhibition | 360,000 compounds, 0.2% hits | Potency, µM (titrated, usually from 58.2 µM), inactives show at the top dose activity change, negative = inhibition, most hits filed as inhibitors | AlphaScreen AMA1-biotinylated RON2 peptide binding | AID 720542;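 also: potency is read from the fitted curve at half-maximal effect; 0% = vehicle wells and -100% = peptide control; nearly all actives have a fitted effect of over 45% in size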
#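 AMA1 (3D7) with his tag at 25 nM final met compounds first, then biotinylated RON2 peptide at 25 nM; detection used donor plus acceptor beads, 10 µg/mL apiece, read by AlphaScreen after 30 min at room temperature.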
# SARS PLpro yeast: SARS-CoV PLP inhibition in yeast; S. cerevisiae expressing SARS-CoV PLpro, growth rescue; Potency, µM (series often up to 32.9 µM), inactives show at the top dose activity, positive = growth rescue, most hits filed as activators; 330,000 compounds, 0.19% hits; AID 485353; calls by dose curve; also: potency is read from the fitted curve at half-maximal effect; 0% is about no effect; nearly all actives have a fitted effect of over 55% in size
# Active calls of the source: *; i = inactive; u = inconclusive; x = not tested or not shown; ! = not active in a repeat; [ ] = another dose, or the depositor's remark. Hits are enriched below; roughly 19% of the tested compounds scored in any of these assays. Unless noted, calls follow the shape of the dose curve; as a rule, active = well fitted curve in the direction sought with a large enough effect; inconclusive = small, poorly fitted or top-dose-only effect, or another doubt; inactive = no such curve, though single readings can be large; an effect the other way counts as inactive or inconclusive.
SMILES,Pf growth 48h,Cycloheximide cs,Pf growth 96h,Shiga inhibitor,AMA1 RON2 block,SARS PLpro yeast
COC(=O)C1CCN(Cc2cn(Cc3ccccc3)nc2-c2cc3ccccc3o2)CC1,8.3µM*,0,-4%,-5,-7%,-1%
Cc1sc2nc(C(C)Nc3ccccc3N3CCOCC3)[nH]c(=O)c2c1C (stereo not drawn),9.3µM*,-4,6.6µM*,18,-17%,9%
COc1cccc(CN(C)CCCn2ccc(NC(=O)OCc3ccccc3)nc2=O)c1,x,x,x,x,-1%,x
Cc1c([N+](=O)[O-])oc2c1C(=O)NCCC2,x,x,x,x,1%,x
CCN(CC)C(=O)CSc1nc(O)c(Cc2ccccc2)c(=O)n1-c1ccccc1C,0%,-2,0%,6,1%,2%
CCN(C[C@H]1N[C@@](CC)(C(=O)OC)[C@H]2C(=O)N(C)C(=O)[C@@H]12)C(=O)COC,x,x,x,x,2%,-8%
COc1ccc2c(Cl)c(C(=O)NC3CCS(=O)(=O)C3)sc2c1 (stereo not drawn),-2%,20*,-5%,36*,-12%,u
CC(C)(C)c1ccc(C(=O)Nc2cccc([N+](=O)[O-])c2)cc1,-57%,86*,u,96*,-2%,-51%
Cc1noc(C)c1COc1cccc(C(=O)OCCOc2ccc(F)cc2)c1,u,26*,13µM*,52*,79%,-8%
CC1CCCCN1C(=O)C(Cc1ccccc1)N1C(=O)C2CCCCC2C1=O (stereo not drawn),-4%,1,13µM*,-18,-14%,11%
Cc1nc(NC(=O)CCN2C(=O)C3CC=CCC3C2=O)sc1C (stereo not drawn),38%,12,-17%,28,0%,u
O=C(C1=C[C@@H](c2ccccc2)C[C@@H](OCc2ccc(CO)cc2)O1)N1CCOCC1,38%,9,67%,-14,-1%,-1%
O=C(NC(=S)NNC(=O)c1ccc(Cl)cc1Cl)c1cccnc1,0%,-3,u,32,62%,-23%
C[C@H](CO)N1C[C@H](C)[C@@H](CN(C)S(C)(=O)=O)Oc2c(NC(=O)Nc3ccc4c(c3)OCO4)cccc2C1=O,x,x,x,x,9%,0%
C=CC[n+]1ccn(-c2nc3ccccc3nc2[N-]S(=O)(=O)c2cccs2)c1,4%,1,5%,-9,14%,0%
CC(NC(=S)NCCCN1CCOCC1)C12CC3CC(CC(C3)C1)C2 (stereo not drawn),-9%,-2,u,-3,1%,-3%
Cc1ccc(CNC(=O)CNC(=O)c2c(C)nn(C)c2Cl)cc1,2%,-2,4%,-13,12%,1%
CCN(CC)c1ccc2cc(-c3nc(-c4ccc(OC)cc4)cs3)c(=O)oc2c1,19%,-2,-7%,2,93%,9%
CN1CCN(CCOC2c3ccccc3CSc3ccc(Cl)cc32)CC1 (stereo not drawn),u,-6,10µM*,-9,-25%,18%
C=CCNC(=S)N/N=C/c1cn(C)c2ccccc12,8.3µM*,21*,u,24,30%,13%
O=C(Nc1cc(N2CCOCC2)ncn1)c1ccccc1,185%,16*,5%,41,4%,3%
COc1ccc(-c2cc(C(=O)O)[nH]n2)cc1OC,8%,-1,u,-4,-14%,4%
CCCCCC(=O)Nc1ccc2oc(-c3cccnc3)nc2c1,-28%,10,u,-5,-3%,-7%
CN(C)c1ccc(/C=N/NC(=S)NCc2ccccc2)cc1,u,24*,12µM*,-7,u,9%
O=C(O)c1cccc(S(=O)(=O)Nc2cccc(S(=O)(=O)Nc3ccc(Br)cc3)c2)c1,2%,x,1%,x,3%,1%
SMILES,Pf growth 48h,Cycloheximide cs,Pf growth 96h,Shiga inhibitor,AMA1 RON2 block,SARS PLpro yeast
CC(=O)c1cccc(OCc2cc(C(=O)N(C)Cc3cnccn3)no2)c1,u,51*,-21%,88*,-2%,-1%
COc1ccc(C(=O)COc2ccc(C(C)=O)cc2OC)cc1OC,x,x,x,x,28%,x
Cc1ccc(N(CC(=O)N2CCCCCC2)S(C)(=O)=O)cc1Cl,-22%,1,7.4µM*,x,2%,-3%
CCOC(=O)C1=C(COC(=O)C2CC(=O)N(c3ccccc3F)C2)NC(=O)NC1C (stereo not drawn),-21%,x,u,x,7%[11.6 µM],-2%
Cc1cccc([C@@H]2[C@@H]3C(=O)N(Cc4ccccc4)C(=O)[C@@H]3[C@]3(Cc4ccc(Cl)cc4)C(=O)N(c4ccc(Br)cc4)C(=O)N23)c1,u,-1,8.3µM*,0,-4%,-5%
COc1ccc(C(CC(=O)c2ccc(O)cc2)S(=O)(=O)c2ccc(C)cc2)cc1 (stereo not drawn),36%,42*,-47%,66*,-32%,-23%
COc1ccc(C2CC(c3cccs3)=NN2S(C)(=O)=O)cc1 (stereo not drawn),68%,32*,49%,121*,21%,0%
O=C(/C=C/C(=O)N1CCc2ccccc2C1)N1CCc2ccccc2C1,-10%,-1,u,23,-8%,-4%
Cc1ccc(S(=O)(=O)N(C)Cc2ccc(C(=O)N/N=C/c3ccc(OC(F)F)cc3OC(F)F)cc2)cc1,-11%,-2,u,-7,15%,-2%
CCOC(=O)c1c(NC(=O)CN2CCN(C(=O)c3ccco3)CC2)sc(C)c1C,u,-4,21%,-5,-2%,2%
CCCCSc1nnc(CSc2nc3nc(C)cc(C)n3n2)o1,x,1,u,-12,34%,5%
O=C(NCC1CCCO1)/C(=C\c1ccc(Cl)cc1)NC(=O)c1ccccc1 (stereo not drawn),27%,-6,0.83µM*,-20,-1%,2%
Cc1ccc(CSCC(=O)N(C)CC(=O)Nc2ccccc2Cl)cc1,u,x,-25%,x,-6%,-6%
O=C(OCc1ccccc1)N1C=CC2CC1c1c(Cl)cccc12 (stereo not drawn),x,x,x,x,16%,x
O=C(c1ccc(S(=O)(=O)Cc2ccccc2Cl)c([N+](=O)[O-])c1)N1CCN(c2ccccn2)CC1,u,-4,13µM*,-7,-9%,-1%
Cc1nc(NC(=O)c2ccccc2)sc1-c1csc(NCc2ccco2)n1,5.9µM*,16,u,38,-4%,-4%
CN1CC=C2C(C#N)=C(N)C(C#N)(C#N)C(CCc3ccccc3)C2C1 (stereo not drawn),-24%,-2,7.4µM*,-10,7%,-7%
CC(=O)Nc1cccc(C(=O)NC2CCCc3c2cnn3-c2cc(C)cc(C)c2)c1 (stereo not drawn),-8%,25*,u,24,-9%,5%
CCOC(=O)C1=C(C)N=c2s/c(=C\c3ccc(OCC(=O)O)cc3)c(=O)n2C1c1ccccc1OC (stereo not drawn),1µM*,-1,18%,-2,-10%,2%
N#Cc1nc(-c2ccc(OCc3ccccc3)cc2)oc1NCCCn1ccnc1,2.9µM*,-1,15%[5.75 µM],11,6%,-9%
